{
  "source": "the supplement of paper PMC11001985",
  "note": "A number with no mark means an inactive call.",
  "data": [
    {"compound": "C#CCNC(=O)CCSSCCC(=O)NCCc1ccc(C=O)c(C=O)c1", "test": "lysine labeling ratio R10:1 (500 µM / 50 µM probe), SILAC-ABPP in living cells; higher = lower intrinsic lysine reactivity toward the probe, active = 2 or less", "settings": "HeLa; probe concentrations 500 vs 50 µM", "method_in_brief": "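With forward and reverse label swaps, light and heavy SILAC HeLa cells, alive and in PBS at room temperature, were exposed to either 500 µM or 50 µM of an alkyne-tagged lysine probe bearing a disulfide link. After mixing, lysates were clicked to biotin-azide, cut with trypsin, pulled down on neutravidin, freed with DTT, alkylated and analysed on a TIMS-TOF Pro by LC-MS/MS. The per-lysine value R is the median over forward and reverse replicates of the filtered median high-probe/low-probe MS1 peptide ratio. It is capped at 20.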", "values": [
      {"target": "TNKS1BP1 (lysine site: K1680) (UniProt Q9C0C2)", "lysine labeling ratio R10:1": 2.22},
      {"target": "ATAD3B (lysine site: K135) (UniProt Q5T9A4)", "lysine labeling ratio R10:1": 2.68},
      {"target": "UniProt Q16513 (lysine site: K690)", "lysine labeling ratio R10:1": 2.89},
      {"target": "RPL35A (lysine site: K73) (UniProt P18077)", "lysine labeling ratio R10:1": 3.82},
      {"target": "CAPZB (lysine site: K57) (UniProt P47756)", "lysine labeling ratio R10:1": "1.35 (active)"},
      {"target": "GSN (lysine site: K193) (UniProt P06396)", "lysine labeling ratio R10:1": 2.07},
      {"target": "UniProt P62829 (lysine site: K74)", "lysine labeling ratio R10:1": 3.78},
      {"target": "UniProt P62277 (lysine site: K43)", "lysine labeling ratio R10:1": 7.76},
      {"target": "UniProt Q14574 (lysine site: K180)", "lysine labeling ratio R10:1": "1.97 (active)"},
      {"target": "SEMA3C (lysine site: K570) (UniProt Q99985)", "lysine labeling ratio R10:1": 8.1},
      {"target": "HSPA9 (lysine site: K76) (UniProt P38646)", "lysine labeling ratio R10:1": 3.36},
      {"target": "UniProt P62888 (lysine site: K44)", "lysine labeling ratio R10:1": 2.17},
      {"target": "NUCB1 (lysine site: K364) (UniProt Q02818)", "lysine labeling ratio R10:1": 2.75},
      {"target": "P4HB (lysine site: K114) (UniProt P07237)", "lysine labeling ratio R10:1": 6.39},
      {"target": "SMOC1 (lysine site: K381) (UniProt Q9H4F8)", "lysine labeling ratio R10:1": "1.04 (active)"},
      {"target": "ATP1B1 (lysine site: K134) (UniProt P05026)", "lysine labeling ratio R10:1": 6.75},
      {"target": "UniProt Q15149 (lysine site: K4513)", "lysine labeling ratio R10:1": "1.42 (active)"},
      {"target": "UniProt Q9UKX5 (lysine site: K150)", "lysine labeling ratio R10:1": 2.51},
      {"target": "UniProt Q9UHN6 (lysine site: K856)", "sequence (Q9UHN6 whole entry)": "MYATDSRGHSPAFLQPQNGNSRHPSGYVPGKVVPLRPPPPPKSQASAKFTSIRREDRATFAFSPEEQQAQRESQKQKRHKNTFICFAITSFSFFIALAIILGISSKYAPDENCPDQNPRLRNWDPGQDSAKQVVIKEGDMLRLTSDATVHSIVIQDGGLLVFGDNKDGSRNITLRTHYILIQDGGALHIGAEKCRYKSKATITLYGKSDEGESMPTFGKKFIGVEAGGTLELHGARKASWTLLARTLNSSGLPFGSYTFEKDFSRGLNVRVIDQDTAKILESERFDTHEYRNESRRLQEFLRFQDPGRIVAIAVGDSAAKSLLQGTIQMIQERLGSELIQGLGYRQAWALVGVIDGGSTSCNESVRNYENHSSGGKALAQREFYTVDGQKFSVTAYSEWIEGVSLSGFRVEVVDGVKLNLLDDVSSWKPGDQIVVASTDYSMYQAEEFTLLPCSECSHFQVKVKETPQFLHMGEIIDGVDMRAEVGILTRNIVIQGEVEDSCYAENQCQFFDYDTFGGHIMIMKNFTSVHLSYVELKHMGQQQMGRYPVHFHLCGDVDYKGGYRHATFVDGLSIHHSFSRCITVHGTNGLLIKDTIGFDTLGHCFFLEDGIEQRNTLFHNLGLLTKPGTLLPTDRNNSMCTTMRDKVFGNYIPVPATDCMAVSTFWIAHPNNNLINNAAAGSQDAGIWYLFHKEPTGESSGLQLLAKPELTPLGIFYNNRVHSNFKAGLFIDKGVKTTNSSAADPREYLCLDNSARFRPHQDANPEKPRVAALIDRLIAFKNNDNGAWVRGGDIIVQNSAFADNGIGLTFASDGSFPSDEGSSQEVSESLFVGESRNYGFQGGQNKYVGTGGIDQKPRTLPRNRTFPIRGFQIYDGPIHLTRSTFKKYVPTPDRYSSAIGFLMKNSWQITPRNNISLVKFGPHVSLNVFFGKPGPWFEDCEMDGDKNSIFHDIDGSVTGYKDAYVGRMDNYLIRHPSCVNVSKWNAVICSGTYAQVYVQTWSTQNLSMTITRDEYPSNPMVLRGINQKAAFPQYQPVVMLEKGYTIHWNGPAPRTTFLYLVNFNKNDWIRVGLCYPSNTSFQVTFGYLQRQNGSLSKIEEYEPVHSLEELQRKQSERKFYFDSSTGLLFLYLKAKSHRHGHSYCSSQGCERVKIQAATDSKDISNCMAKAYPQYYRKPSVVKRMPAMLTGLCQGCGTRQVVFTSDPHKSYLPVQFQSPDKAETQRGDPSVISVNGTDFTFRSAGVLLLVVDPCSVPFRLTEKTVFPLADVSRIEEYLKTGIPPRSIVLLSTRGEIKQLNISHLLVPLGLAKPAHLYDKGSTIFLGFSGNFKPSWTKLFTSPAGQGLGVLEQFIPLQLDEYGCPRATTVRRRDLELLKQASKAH", "lysine labeling ratio R10:1": "0.771 (active)"},
      {"target": "UniProt Q9UHN6 (lysine site: K1182)", "lysine labeling ratio R10:1": 6.32},
      {"target": "UniProt P46781 (lysine site: K30)", "lysine labeling ratio R10:1": "1.01 (active)"},
      {"target": "IGF2R (lysine site: K2197) (UniProt P11717)", "lysine labeling ratio R10:1": 8.12},
      {"target": "GPI (lysine site: K447) (UniProt P06744)", "lysine labeling ratio R10:1": 2.73},
      {"target": "LRP6 (lysine site: K1053) (UniProt O75581)", "lysine labeling ratio R10:1": 2.76},
      {"target": "ITGA3 (lysine site: K638) (UniProt P26006)", "lysine labeling ratio R10:1": 5.04},
      {"target": "FAT4 (lysine site: K2512) (UniProt Q6V0I7)", "lysine labeling ratio R10:1": 2.31},
      {"target": "MYH9 (lysine site: K1724) (UniProt P35579)", "lysine labeling ratio R10:1": "1.66 (active)"},
      {"target": "MSN (lysine site: K412) (UniProt P26038)", "lysine labeling ratio R10:1": 3.35},
      {"target": "EPHB4 (lysine site: K267) (UniProt P54760)", "lysine labeling ratio R10:1": 3.27},
      {"target": "PTPRF (lysine site: K994) (UniProt P10586)", "sequence (P10586 whole entry)": "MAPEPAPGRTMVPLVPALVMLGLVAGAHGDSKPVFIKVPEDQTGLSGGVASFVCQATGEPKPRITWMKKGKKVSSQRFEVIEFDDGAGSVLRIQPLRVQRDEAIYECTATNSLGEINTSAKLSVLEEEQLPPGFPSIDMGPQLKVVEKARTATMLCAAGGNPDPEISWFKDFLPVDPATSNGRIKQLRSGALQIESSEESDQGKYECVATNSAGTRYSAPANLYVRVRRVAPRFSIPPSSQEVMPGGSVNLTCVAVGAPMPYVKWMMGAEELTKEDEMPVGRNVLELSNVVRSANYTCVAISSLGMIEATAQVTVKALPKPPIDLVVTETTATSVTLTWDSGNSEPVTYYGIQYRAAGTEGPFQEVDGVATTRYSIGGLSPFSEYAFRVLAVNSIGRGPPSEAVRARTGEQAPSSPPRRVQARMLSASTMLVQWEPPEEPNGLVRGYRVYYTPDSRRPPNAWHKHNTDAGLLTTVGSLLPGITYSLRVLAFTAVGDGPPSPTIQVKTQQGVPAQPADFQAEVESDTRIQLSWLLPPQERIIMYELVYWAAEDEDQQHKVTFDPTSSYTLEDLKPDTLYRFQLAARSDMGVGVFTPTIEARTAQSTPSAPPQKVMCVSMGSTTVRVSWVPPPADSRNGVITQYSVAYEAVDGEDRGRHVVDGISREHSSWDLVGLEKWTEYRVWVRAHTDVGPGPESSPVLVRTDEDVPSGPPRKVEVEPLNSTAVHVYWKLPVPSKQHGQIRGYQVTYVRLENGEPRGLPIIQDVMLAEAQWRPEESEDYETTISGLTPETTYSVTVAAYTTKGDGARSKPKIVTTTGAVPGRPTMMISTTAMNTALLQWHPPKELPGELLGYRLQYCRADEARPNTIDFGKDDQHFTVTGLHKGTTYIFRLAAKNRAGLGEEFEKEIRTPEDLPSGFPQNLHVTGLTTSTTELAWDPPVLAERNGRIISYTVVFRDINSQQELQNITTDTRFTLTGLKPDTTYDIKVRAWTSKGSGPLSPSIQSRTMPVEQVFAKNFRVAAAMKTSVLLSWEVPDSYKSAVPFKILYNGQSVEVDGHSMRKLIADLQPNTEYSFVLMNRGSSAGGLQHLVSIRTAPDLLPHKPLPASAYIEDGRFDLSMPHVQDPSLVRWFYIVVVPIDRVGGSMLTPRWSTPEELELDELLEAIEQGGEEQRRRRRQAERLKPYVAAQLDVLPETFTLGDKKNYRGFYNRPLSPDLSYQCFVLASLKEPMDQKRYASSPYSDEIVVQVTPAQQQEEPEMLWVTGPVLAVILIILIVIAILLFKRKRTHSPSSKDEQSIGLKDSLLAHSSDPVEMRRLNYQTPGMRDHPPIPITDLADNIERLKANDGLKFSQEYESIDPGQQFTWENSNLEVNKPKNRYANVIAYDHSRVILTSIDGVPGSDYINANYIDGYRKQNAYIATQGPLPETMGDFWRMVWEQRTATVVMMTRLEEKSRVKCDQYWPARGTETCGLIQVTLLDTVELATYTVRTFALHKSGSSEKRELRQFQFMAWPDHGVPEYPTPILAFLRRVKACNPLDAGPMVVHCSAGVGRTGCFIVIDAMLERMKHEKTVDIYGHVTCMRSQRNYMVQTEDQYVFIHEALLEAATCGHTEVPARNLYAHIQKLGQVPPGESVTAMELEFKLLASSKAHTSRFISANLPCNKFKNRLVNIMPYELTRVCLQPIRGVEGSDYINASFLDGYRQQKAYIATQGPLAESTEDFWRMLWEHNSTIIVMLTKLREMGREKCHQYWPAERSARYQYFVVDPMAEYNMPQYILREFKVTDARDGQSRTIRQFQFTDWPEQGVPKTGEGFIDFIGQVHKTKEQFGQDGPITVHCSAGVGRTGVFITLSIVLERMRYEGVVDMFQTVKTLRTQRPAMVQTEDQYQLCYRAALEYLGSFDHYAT", "lysine labeling ratio R10:1": 4.54},
      {"target": "RPL4 (lysine site: K259) (UniProt P36578)", "lysine labeling ratio R10:1": "1.88 (active)"},
      {"target": "UniProt Q12904 (lysine site: K35)", "lysine labeling ratio R10:1": "1.92 (active)"},
      {"target": "NOTCH1 (lysine site: K1607) (UniProt P46531)", "lysine labeling ratio R10:1": 6.4},
      {"target": "LAMC1 (lysine site: K1425) (UniProt P11047)", "lysine labeling ratio R10:1": 2.54},
      {"target": "UniProt O15354 (lysine site: K405)", "lysine labeling ratio R10:1": "1.9 (active)"},
      {"target": "EPRS (lysine site: K435) (UniProt P07814)", "sequence (P07814 whole entry)": "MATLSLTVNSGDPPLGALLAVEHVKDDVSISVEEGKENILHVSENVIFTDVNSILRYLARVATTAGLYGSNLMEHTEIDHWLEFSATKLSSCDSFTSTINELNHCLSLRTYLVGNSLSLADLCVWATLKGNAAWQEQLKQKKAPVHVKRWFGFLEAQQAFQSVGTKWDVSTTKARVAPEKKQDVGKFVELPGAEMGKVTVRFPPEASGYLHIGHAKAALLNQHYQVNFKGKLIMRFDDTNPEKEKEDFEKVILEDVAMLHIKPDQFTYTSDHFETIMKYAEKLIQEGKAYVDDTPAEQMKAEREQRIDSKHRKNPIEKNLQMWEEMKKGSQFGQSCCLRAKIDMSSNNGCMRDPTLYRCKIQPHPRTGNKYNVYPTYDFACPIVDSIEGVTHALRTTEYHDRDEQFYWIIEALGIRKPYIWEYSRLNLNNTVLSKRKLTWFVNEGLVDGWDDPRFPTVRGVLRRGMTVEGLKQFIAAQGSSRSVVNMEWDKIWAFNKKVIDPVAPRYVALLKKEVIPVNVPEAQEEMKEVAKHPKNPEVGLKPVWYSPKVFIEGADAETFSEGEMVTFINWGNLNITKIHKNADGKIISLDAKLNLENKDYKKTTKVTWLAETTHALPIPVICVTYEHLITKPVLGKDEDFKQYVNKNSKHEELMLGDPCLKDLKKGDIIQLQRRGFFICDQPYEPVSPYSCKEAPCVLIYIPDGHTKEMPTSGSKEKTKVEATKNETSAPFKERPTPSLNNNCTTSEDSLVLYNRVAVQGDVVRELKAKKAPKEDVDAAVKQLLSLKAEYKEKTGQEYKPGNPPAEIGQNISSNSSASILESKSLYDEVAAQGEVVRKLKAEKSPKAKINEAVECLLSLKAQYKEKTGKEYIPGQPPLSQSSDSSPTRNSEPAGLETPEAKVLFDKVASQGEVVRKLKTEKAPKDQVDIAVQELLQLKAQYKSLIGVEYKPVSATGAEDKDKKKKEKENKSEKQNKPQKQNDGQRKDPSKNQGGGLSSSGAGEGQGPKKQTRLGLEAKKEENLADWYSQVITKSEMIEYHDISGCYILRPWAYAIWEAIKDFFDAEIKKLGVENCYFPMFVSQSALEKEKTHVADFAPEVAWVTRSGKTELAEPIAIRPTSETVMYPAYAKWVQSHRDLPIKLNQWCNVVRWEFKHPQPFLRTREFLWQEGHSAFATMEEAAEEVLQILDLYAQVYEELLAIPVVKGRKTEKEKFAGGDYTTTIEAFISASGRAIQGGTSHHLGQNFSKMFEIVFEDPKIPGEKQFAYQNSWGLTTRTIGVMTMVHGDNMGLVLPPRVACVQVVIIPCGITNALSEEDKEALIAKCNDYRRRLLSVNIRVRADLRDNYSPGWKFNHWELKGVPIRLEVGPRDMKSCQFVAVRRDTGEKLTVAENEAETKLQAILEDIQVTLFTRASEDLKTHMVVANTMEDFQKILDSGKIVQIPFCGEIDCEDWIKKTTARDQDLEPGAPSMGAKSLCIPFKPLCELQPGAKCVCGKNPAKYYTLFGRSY", "lysine labeling ratio R10:1": 2.68},
      {"target": "AHNAK (lysine site: K2993) (UniProt Q09666)", "lysine labeling ratio R10:1": "1 (active)"},
      {"target": "UniProt P16144 (lysine site: K151)", "lysine labeling ratio R10:1": "1.53 (active)"},
      {"target": "CD63 (lysine site: K162) (UniProt P08962)", "sequence (P08962 whole entry)": "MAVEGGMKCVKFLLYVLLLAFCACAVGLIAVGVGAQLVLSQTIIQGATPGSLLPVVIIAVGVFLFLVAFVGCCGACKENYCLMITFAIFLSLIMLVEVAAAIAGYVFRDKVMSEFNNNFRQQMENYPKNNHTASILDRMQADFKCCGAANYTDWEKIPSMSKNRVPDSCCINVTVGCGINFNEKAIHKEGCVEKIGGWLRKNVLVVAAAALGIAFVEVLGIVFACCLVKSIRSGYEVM", "lysine labeling ratio R10:1": 4.92},
      {"target": "ACTN1 (lysine site: K492) (UniProt P12814)", "lysine labeling ratio R10:1": "0.906 (active)"}
    ]}
  ]
}
